Assay outcomes (PubChem)
BCR signal inh – qHTS Assay to Find Inhibitors of Chronic Active B-Cell Receptor Signaling; 340,000 compounds, 0.05% hits; Potency, µM (titrated, usually from 46.1 µM), most hits filed as inhibitors; ABC-DLBCL IkBa-CBG/CBR reporter, luminescence ratio, 4 h; AID 493014, 2011; active = well fitted inhibition curve with a large enough effect in the signal ratio, with a control signal flat, not every such curve was filed as active; inconclusive = small, poorly fitted or top-dose-only effect, or effect the other way, or a change in a side signal; the % refers to the signal ratio
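Cell line TMD8 (human ABC DLBCL), stably expressing tet-inducible CBG68-IkBa fusion and CBR; IMDM/0.5% FBS; cpd up to 46 uM; dox induction, 4 h, 37C/5% CO2; dual luminescence; green/red ratio; MG132 control.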
B2AR arrestin – qHTS assay of beta-arrestin-biased ligands of beta2-adrenergic receptor; beta-arrestin recruitment to beta2AR, cell-based reporter; 330,000 compounds, 0.02% hits; Potency, µM (doses to about 46.1 µM), actives largely listed as activators; Beta-2 adrenergic receptor (Homo sapiens), P07550; note: nearly all actives have a fitted effect of over 65% in size
Target sequence (P07550 whole entry, looked up): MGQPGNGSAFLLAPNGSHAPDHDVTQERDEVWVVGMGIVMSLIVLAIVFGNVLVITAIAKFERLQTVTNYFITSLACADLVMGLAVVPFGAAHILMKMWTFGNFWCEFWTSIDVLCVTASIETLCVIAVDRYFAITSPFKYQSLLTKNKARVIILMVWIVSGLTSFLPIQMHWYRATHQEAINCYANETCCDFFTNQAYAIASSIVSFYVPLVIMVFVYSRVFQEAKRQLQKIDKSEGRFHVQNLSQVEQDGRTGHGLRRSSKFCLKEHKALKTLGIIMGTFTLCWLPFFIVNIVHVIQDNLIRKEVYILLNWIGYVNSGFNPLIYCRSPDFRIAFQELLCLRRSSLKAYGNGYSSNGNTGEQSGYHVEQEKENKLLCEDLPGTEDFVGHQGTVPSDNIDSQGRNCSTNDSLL
Menin MLL FP TR – qHTS Assay for Inhibitors Targeting the Menin-MLL Interaction in MLL Related Leukemias: Competition With Texas Red Labeled MLL-derived Mutant Peptide; O00255; Menin + Texas Red MLL mutant peptide, fluorescence polarization; Potency, µM (top dose mostly 61.6 µM), hits mostly inhibitors; 270,000 compounds, 0.23% hits; AID 1768, 2009; active = well fitted inhibition curve with a large enough effect in the polarisation, with a control signal flat, not every such curve was filed as active; inconclusive = small, poorly fitted or top-dose-only effect, or effect the other way, or a change in a side signal; inactive = no such curve, though single readings can be large or run the other way; the % refers to the polarisation
CXXC DNA block – qHTS Fluorescence Polarization Assay for Inhibitors of MLL CXXC domain - DNA interaction; Potency, µM (top dose mostly 115 µM), most hits filed as inhibitors; 290,000 compounds, 0.037% hits; MLL-CXXC / FITC-HOXA9 DNA fluorescence polarization; Histone-lysine N-methyltransferase 2A (Homo sapiens), Q03164; active = well fitted inhibition curve with a large enough effect in the polarisation, with a control signal flat, not every such curve was filed as active; inconclusive = small, poorly fitted or top-dose-only effect, or effect the other way, or a change in a side signal; inactive = no such curve, though single readings can be large or run the other way; the % refers to the polarisation
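Fluorescence polarization: 7 uM MLL-CXXC (stock) preincubated 5 min with compounds, then 50 nM fluorescein-HOX-A9 DNA (stock) added; 30 min ambient. Buffer 50 mM Tris-HCl pH 7.5, 50 mM NaCl, 1 mM DTT, 0.05% BSA.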
TSG101-PTAP inh – qHTS Assay for Iinhibitors of HIV-1 Budding by Blocking the Interaction of PTAP/TSG101; Fluorescence polarization, FITC-PTAP peptide / Tsg101 binding; 340,000 tested, under 10 active; Potency, µM (titrated, usually from 115 µM), usual class: inhibitors; active = well fitted inhibition curve with a large enough effect in the main read-out, with a control signal flat, not every such curve was filed as active; inconclusive = small, poorly fitted or top-dose-only effect, or effect the other way, or a change in a side signal; inactive = no such curve, though single readings can be large or run the other way
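Fluorescence anisotropy tracks displacement of a FITC-tagged PTAP peptide (50 nM) from the Tsg101 binding domain (10 uM), following a 20 min room-temperature incubation at pH 7.5.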
Menin MLL FP FL – qHTS Assay for Inhibitors Targeting the Menin-MLL Interaction in MLL Related Leukemias: Competition With Fluorescein Labeled MLL-derived Peptide. Fluorescence polarization, fluorescein-MLL peptide displacement from menin. FP activity change, % at 61.4 µM. 290,000 tested, under 10 active. AID 1766, 2009; active = well fitted curve in the direction sought with a large enough effect in the polarisation, not every such curve was filed as active; inconclusive = small, poorly fitted or top-dose-only effect, or effect the other way, or a change in a side signal; inactive = no such curve, though single readings can be large or run the other way; the % refers to the polarisation
MLL CXXC FP-Fl – qHTS Fluorescence Polarization (FP) Assay for Inhibitors of MLL CXXC domain - DNA interaction: Fluorescein FP; Potency, µM (top dose mostly 345 µM), actives largely listed as inhibitors; shares compounds with CXXC DNA block; MLL CXXC-DNA binding, fluorescein FP; 200 compounds, 70% hits; note: nearly all actives have a fitted effect of over 80% in size
MLL CXXC TxRed – qHTS Fluorescence Polarization (FP) Assay for Inhibitors of MLL CXXC domain - DNA interaction: Texas Red FP | shares compounds with CXXC DNA block | MLL CXXC-DNA binding, Texas Red fluorescence polarization | Potency, µM (top dose mostly 345 µM), hits mostly inhibitors | 200 compounds, 40% hits | AID 624161, 2012; note: nearly all actives have a fitted effect of over 75% in size
MLL CXXC HTRF – qHTS Fluorescence Polarization (FP) Assay for Inhibitors of MLL CXXC domain - DNA interaction: HTRF Assay | MLL CXXC-DNA binding, HTRF, biochemical | shares compounds with CXXC DNA block | 210 compounds, 30% hits | Potency, µM (titrated, usually from 172 µM), most hits filed as inhibitors; note: nearly all actives have a fitted effect of over 80% in size
Numbers stand for hits; . = inactive; ? = inconclusive; / = not tested or not shown. Shown is part of a subset that was picked to be rich in hits. Unless noted, calls come from the whole dose curve; as a rule, active = well fitted curve in the direction sought with a large enough effect; inconclusive = small, poorly fitted or top-dose-only effect, or another doubt; inactive = no such curve, though single readings can be large; an effect the other way counts as inactive or inconclusive.

SMILES	BCR signal inh	B2AR arrestin	Menin MLL FP TR	CXXC DNA block	TSG101-PTAP inh	Menin MLL FP FL	MLL CXXC FP-Fl	MLL CXXC TxRed	MLL CXXC HTRF
Cc1cc(C(=O)COC(=O)c2ccc(NC(=O)CC#N)cc2)c(C)n1C1CC1	?	.	/	/	.	/	/	/	/
Cc1ccc(/C=C2/C(=O)c3ccc(C(=O)O)cc3C2=O)o1	?	.	?	40µM	.	?	?	?	39µM
N#Cc1sc2nc(-c3ccccc3)cc(C(F)(F)F)c2c1N	.	.	.	.	.	.	/	/	/
CCN(CC)C1=CC2=CC(=C(C#N)C#N)CCC2CC1 (configuration not stated)	.	.	?	?	?	?	/	/	/
O=C(CSC1=NS(=O)(=O)c2ccccc21)Nc1ccccc1	?	.	.	32µM	.	.	.	113µM	24µM
Nc1c(C(=O)c2ccccc2)sc2snc(SCC(=O)c3ccccc3)c12	.	.	?	?	.	?	.	.	.
CC(SC1=NCCS1)C(=O)Nc1nnc(-c2ccc(F)cc2)s1 (configuration not stated)	.	.	.	.	.	.	/	/	/
CN1C[C@@H]2[C@@H]3C(=O)N(C)C(=O)[C@@H]3[C@](C)(C1=O)N2C(=O)c1ccc(F)cc1	/	/	/	/	.	/	/	/	/
N#CC(C#N)=C1C=C2C=C(N3CCCCC3)CCC2CC1 (configuration not stated)	.	.	?	?	?	/	0.14µM	126µM	.
COc1cc(/C=C2\CC/C(=C\c3cc(OC)c(OC)c(OC)c3)C2=O)cc(OC)c1OC	.	.	.	.	.	.	/	/	/
CCCCNC(=O)CC(C(=O)N1CCc2ccccc21)n1ccnc1 (configuration not stated)	?	.	.	.	.	.	/	/	/
O=C(NC1CCCCC1)N1CCN(C2CCCCC2)CC1	.	.	.	.	.	.	/	/	/
O=C(O)c1ccc(NC2=C/C(=N/S(=O)(=O)c3ccccc3)c3ccccc3C2=O)cc1	?	.	?	?	.	.	?	?	.
COc1ccc(/C=C/C(=O)c2ccc(O)cc2)cc1	?	.	.	.	.	.	/	/	/
COc1cc2c(cc1OC)-c1cc(Nc3ccc(F)cc3)nc(=O)n1CC2	?	.	.	?	.	.	/	/	/
COc1cc(S(=O)(=O)NCCCn2ccnc2)ccc1Cl	.	.	.	.	.	.	/	/	/
Nc1cc(C(=O)O)c(N)c2c1C(=O)c1ccccc1C2=O	?	.	/	32µM	?	?	113µM	40µM	.
O=c1[nH]c(S)c(/C=C2\C=Nc3ccccc32)s1	.	.	/	35µM	?	?	126µM	?	?
Cc1ccc2cc(N)ccc2n1	.	.	.	.	.	.	/	/	/
COc1ccc(C2OC34CCCCC3C(C#N)(C#N)C2(C#N)C(=N)O4)cc1 (configuration not stated)	.	.	?	28µM	.	?	142µM	113µM	.
Cc1ccccc1S(=O)(=O)NC1OC(=O)C(Cl)=C1Cl (configuration not stated)	.	.	.	?	.	.	45µM	159µM	?
Cc1nc2nc(-c3ccc(Cl)cc3)cn2nc1C	?	.	/	.	.	.	/	/	/
O=C1OC(c2ccc(Cl)cc2)/C(=C(/O)c2ccccc2)C1=O (configuration not stated)	.	.	.	?	.	.	.	126µM	.
O=C(O)c1ccc2c(c1)C(=O)/C(=C\c1ccco1)C2=O	?	.	?	32µM	.	.	22µM	.	49µM
S=C(NC1CCCCC1)N1CCN(C2CCCCC2)CC1	.	.	?	?	.	.	?	.	.
SMILES	BCR signal inh	B2AR arrestin	Menin MLL FP TR	CXXC DNA block	TSG101-PTAP inh	Menin MLL FP FL	MLL CXXC FP-Fl	MLL CXXC TxRed	MLL CXXC HTRF
Cn1c2ccsc2c2cnn(Cc3ccc(F)cc3)c(=O)c21	.	.	/	/	/	/	/	/	/
C=Cc1c(C)/c2[n-]/c1=C\c1[n-]c(c(CC)c1C)/C=c1\[n-]c3c(c1C)C(=O)C(C(=O)[O-])C=3c1[n-]c(c(C)c1CCC(=O)[O-])\C=2.[Cu].[Na+].[Na+] (configuration not stated)	/	/	?	?	/	.	45µM	126µM	7.7µM
COCCNC(=O)/C(C#N)=C/c1c(N2CCN(C)CC2)nc2c(C)cccn2c1=O	.	.	.	.	.	.	/	/	/
CCC(=O)c1ccc(N2CCN(C(=O)c3ccccc3Br)CC2)c(F)c1	.	.	?	.	.	.	/	/	/
CCN1CCN(c2nc3c(C)cccn3c(=O)c2/C=C(\C#N)C(=O)NCCOC)CC1	.	.	.	32µM	.	.	.	.	.
Cc1ccccc1S(=O)(=O)NC1OC(=O)C(Oc2ccccc2)=C1Br (configuration not stated)	?	.	?	?	.	.	/	/	/
CC(=O)Oc1ccc2c(c1)Oc1cc(OC(C)=O)ccc1C21OC(=O)c2ccccc21	.	.	?	?	?	?	0.022µM	.	.
O=[N+]([O-])c1cccc(-c2cn3nc(-c4ccccc4)c(-c4ccccc4)nc3n2)c1	.	.	/	40µM	.	?	179µM	.	.
